Experimental data published in paper PMC4336329 (PLoS ONE, 2015).
Hit rate of the full screen: of about 310,000 compounds, about 14,000 (4.5%) showed an effect of 50% or more. Effects have a minus sign here. Only a selection was taken, and strong results are over-represented in it overall.

molecular target: human ether-à-go-go-related gene (hERG) potassium channel (human, UniProt Q12809); test: primary screen, population patch clamp on CHO cells stably expressing hERG; higher = less effect of the substance
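Further: peak tail current of the secondary pulse compared with the same well before compound.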

Sequence of human ether-à-go-go-related gene (hERG) potassium channel (Q12809 whole entry, looked up): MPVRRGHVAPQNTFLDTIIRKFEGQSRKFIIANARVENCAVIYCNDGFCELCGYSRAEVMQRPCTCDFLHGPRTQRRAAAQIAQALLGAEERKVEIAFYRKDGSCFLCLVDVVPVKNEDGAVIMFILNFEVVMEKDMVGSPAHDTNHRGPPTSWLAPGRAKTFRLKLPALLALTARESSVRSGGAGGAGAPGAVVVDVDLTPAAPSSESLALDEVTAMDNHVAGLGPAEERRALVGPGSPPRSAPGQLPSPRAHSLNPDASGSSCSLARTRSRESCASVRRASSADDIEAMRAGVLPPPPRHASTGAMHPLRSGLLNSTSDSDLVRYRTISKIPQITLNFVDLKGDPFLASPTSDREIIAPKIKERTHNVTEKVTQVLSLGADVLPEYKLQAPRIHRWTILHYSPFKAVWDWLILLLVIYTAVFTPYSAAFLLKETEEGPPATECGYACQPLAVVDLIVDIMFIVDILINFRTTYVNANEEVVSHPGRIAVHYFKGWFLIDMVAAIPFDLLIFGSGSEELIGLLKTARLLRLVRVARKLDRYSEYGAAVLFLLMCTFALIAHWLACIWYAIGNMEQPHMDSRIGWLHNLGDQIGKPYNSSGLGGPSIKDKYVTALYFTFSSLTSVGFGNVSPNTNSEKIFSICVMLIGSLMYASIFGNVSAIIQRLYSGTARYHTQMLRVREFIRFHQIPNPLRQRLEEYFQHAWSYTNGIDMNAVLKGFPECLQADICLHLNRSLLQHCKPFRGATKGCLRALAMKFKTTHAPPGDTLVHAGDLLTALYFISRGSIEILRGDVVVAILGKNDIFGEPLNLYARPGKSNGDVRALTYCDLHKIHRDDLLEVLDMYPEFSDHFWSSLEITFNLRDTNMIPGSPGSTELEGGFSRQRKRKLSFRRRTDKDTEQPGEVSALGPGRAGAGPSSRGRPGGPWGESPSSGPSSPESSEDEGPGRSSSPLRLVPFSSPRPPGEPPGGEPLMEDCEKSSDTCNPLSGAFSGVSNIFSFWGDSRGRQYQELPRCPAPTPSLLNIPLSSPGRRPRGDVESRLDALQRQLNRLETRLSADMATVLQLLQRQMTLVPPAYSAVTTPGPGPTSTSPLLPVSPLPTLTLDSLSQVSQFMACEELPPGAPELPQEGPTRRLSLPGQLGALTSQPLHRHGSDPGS

Going from CCOC(=O)N1CCN(C(=O)CS(=O)(=O)Cc2nc(-c3ccccc3F)oc2C)CC1 to O=C(CN1CCN(CC(=O)Nc2ccccc2F)CC1)Nc1ccc2c(c1)OCCO2, the “hERG current change (%, negative = inhibition) at 10uM” value falls from -13.6% to -71.2%.

First: O=C(CSc1nc2cccnc2n1Cc1ccccc1)N1CCCC1
Second: Cn1c(SCC(=O)N2CCCC2)nc2cccnc21
The “hERG current change (%, negative = inhibition) at 10uM” value of the first is lower: -63.7% for the first, 16.9% for the second.

Compared with CCOC(=O)CNC(=O)CSc1nc2cccnc2n1C, CCOC(=O)CNC(=O)CSc1nc2cccnc2n1CC is lower in “hERG current change (%, negative = inhibition) at 10uM” value: 7.54% for the first, -7.04% for the second.

First: COCCn1c(SCC(=O)N2CCCCC2)nc2cccnc21
Second: CCOC(=O)CNC(=O)CSc1nc2cccnc2n1Cc1ccccc1
The “hERG current change (%, negative = inhibition) at 10uM” value of the first is higher: -1.5% for the first, -53.9% for the second.

Going from CC1=C(C(=O)OC(C)C)C(c2cncc(-c3ccc(F)cc3)c2)C(C#N)=C(N)O1 (stereo not shown) to Cn1cc(C(=O)c2ccc(F)cc2)cc1-c1nc2ccccc2n1C, the “hERG current change (%, negative = inhibition) at 10uM” value falls from -28.6% to -50.5%.

First: Cc1nn(CC2CCCCC2)c(N)c1-c1ccccc1
Second: Cc1nc(NC2CCCCC2)c2nnn(Cc3ccccc3Cl)c2n1
The “hERG current change (%, negative = inhibition) at 10uM” value of the first is lower: -12.2% for the first, 8.09% for the second.

Going from CC(C)(C)c1cc(C(F)(F)F)c(C#N)c(=O)[nH]1 to N#CC(c1cccc(C(F)(F)F)c1)(c1ncc(C(F)(F)F)cc1Cl)N1CCOCC1 (stereo not shown), the “hERG current change (%, negative = inhibition) at 10uM” value falls from 25% to 4.46%.

First: CC1CCCC/C1=N/Nc1ccc([N+](=O)[O-])cc1[N+](=O)[O-] (stereo not shown)
Second: O=[N+]([O-])c1ccc(N/N=C2/CCCCC2c2ccccn2)c([N+](=O)[O-])c1 (stereo not shown)
The “hERG current change (%, negative = inhibition) at 10uM” value of the first is higher: -1.11% for the first, -56.3% for the second.

First: C[n+]1ccccc1C1CCCC/C1=N\Nc1ccc([N+](=O)[O-])cc1[N+](=O)[O-].[I-] (stereo not shown)
Second: O=C(CN1CCC(C(=O)c2ccc3c(c2)OCCO3)CC1)Nc1ccccc1F
The “hERG current change (%, negative = inhibition) at 10uM” value of the first is lower: -11.8% for the first, -0.724% for the second.

Compared with COc1ccccc1C(=O)NC(CCSC)C(=O)NCC(c1cccs1)N(C)C (stereo not shown), COc1ccc(NC(=O)C(=O)NNC(=O)COc2ccc(Cl)cc2)c(OC)c1 is higher in “hERG current change (%, negative = inhibition) at 10uM” value: 2.41% for the first, 10.5% for the second.

First: Cn1cc(C(=O)c2ccc(Cl)cc2)cc1-c1nc2ccccc2n1C
Second: Cn1cc(C(=O)c2ccccc2)cc1-c1nc2ccccc2n1C
The “hERG current change (%, negative = inhibition) at 10uM” value of the first is lower: -47.9% for the first, -41.9% for the second.

First: CCN(CC)CCn1c(OC)cc(=O)[nH]c1=O
Second: CCC1=C(OC(=O)N(CC)CC)N2C(=O)OC(=NCCc3c[nH]c4ccccc34)[C@]2(C)[C@H]2C1=CC[C@H]1C(=O)N(CC)C(=O)[C@H]12
The “hERG current change (%, negative = inhibition) at 10uM” value of the first is higher: 17.6% for the first, -9.68% for the second.

First: CCn1cc(CNC(=O)c2ccc3nc(Cc4ccc(OC)cc4)oc3c2)cn1
Second: COc1ccc([C@H]2CC(=O)C=C(c3ccnc4ccc(Cl)cc34)C2)cc1
The “hERG current change (%, negative = inhibition) at 10uM” value of the first is higher: 6.8% for the first, -57.6% for the second.

First: COc1ccc([C@H]2CC(=O)C=C(c3cccc(Cl)c3)C2)cc1
Second: COc1cccc(C2=CC(=O)C[C@H](c3ccc(Cl)cc3)C2)c1
The “hERG current change (%, negative = inhibition) at 10uM” value of the first is lower: -11.8% for the first, 15.4% for the second.

Going from COc1ccc([C@H]2CC(=O)C=C(c3ccc(Cl)cc3C)C2)cc1 to COc1ccc([C@H]2CC(=O)C=C(c3cc(Cl)ccc3OC)C2)cc1, the “hERG current change (%, negative = inhibition) at 10uM” value rises from 4.03% to 7.4%.

Going from COc1ccc([C@H]2CC(=O)C=C(c3cccc(Br)c3)C2)cc1 to COc1ccc([C@H]2CC(=O)C=C(c3cccc(C#N)c3)C2)cc1, the “hERG current change (%, negative = inhibition) at 10uM” value falls from -1.14% to -72.3%.

Going from COc1cccc(C2=CC(=O)C[C@H](c3ccc(F)cc3)C2)c1 to COc1ccc([C@H]2CC(=O)C=C(c3cccc(OC)c3)C2)cc1, the “hERG current change (%, negative = inhibition) at 10uM” value falls from -14.9% to -82.1%.

Compared with Cc1ccc(S(=O)(=O)NCC(=O)NCCc2c[nH]c3ccccc23)cc1C, Cl.O=C(CN1CCC(NC(=O)c2ccccc2F)CC1)Nc1ccc2c(c1)OCCO2 is higher in “hERG current change (%, negative = inhibition) at 10uM” value: 3.3% for the first, 6.04% for the second.

Going from O=C(NCC1OCCCN1S(=O)(=O)c1cc(F)ccc1F)C(=O)NC1CCCCC1 (stereo not shown) to CN(CC1CCCCO1)C(=O)c1cc(COc2ccc(F)cc2Cl)on1 (stereo not shown), the “hERG current change (%, negative = inhibition) at 10uM” value falls from -3.8% to -87.1%.

First: O=C(CN1CCOCC1)Nc1ccccc1Cl
Second: O=C(CN1CCN(CC(=O)Nc2ccccc2Cl)CC1)Nc1ccc2c(c1)OCCO2
The “hERG current change (%, negative = inhibition) at 10uM” value of the first is higher: -8.73% for the first, -68.7% for the second.

First: O=C(CN1CCOCC1)Nc1ccc2c(c1)OCCO2.O=C(O)C(=O)O
Second: COc1cc(Cl)ccc1OCc1cc(C(=O)N(C)CC2CCCCO2)no1 (stereo not shown)
The “hERG current change (%, negative = inhibition) at 10uM” value of the first is higher: 15% for the first, -18.7% for the second.

Going from COC(=O)N/N=C/c1ccccc1Cl to CCN(Cc1ccncc1)C(=O)c1cc(COc2ccc(F)cc2Cl)on1, the “hERG current change (%, negative = inhibition) at 10uM” value falls from 19.4% to -44%.

Compared with O=C(c1cc(COc2ccc(F)cc2Cl)on1)N(Cc1ccncc1)CC1CCCO1 (stereo not shown), CCCN(CC1CCCO1)C(=O)c1cc(COc2ccc(F)cc2F)on1 (stereo not shown) is higher in “hERG current change (%, negative = inhibition) at 10uM” value: -60.7% for the first, -15% for the second.
